We go through one sequence from publication PMC7862700, “An all-to-all approach to the identification of sequence-specific readers for epigenetic DNA modifications on cytosine”.

Common to all, as to experiment: DAPPL (digital affinity profiling via proximity ligation, sequencing); 10 mM Tris-HCl pH 7.5, 50 mM NaCl, 1 mM DTT, 4% glycerol, room temperature, 30 min; GST-TFs on glutathione beads, 16-mer random dsDNA library, 0.1% formaldehyde crosslink after washing; high values mean tight binding
In assay [1] the target is T1, FLI1 (Homo sapiens, UniProt Q01543 1-452).
T1 sequence: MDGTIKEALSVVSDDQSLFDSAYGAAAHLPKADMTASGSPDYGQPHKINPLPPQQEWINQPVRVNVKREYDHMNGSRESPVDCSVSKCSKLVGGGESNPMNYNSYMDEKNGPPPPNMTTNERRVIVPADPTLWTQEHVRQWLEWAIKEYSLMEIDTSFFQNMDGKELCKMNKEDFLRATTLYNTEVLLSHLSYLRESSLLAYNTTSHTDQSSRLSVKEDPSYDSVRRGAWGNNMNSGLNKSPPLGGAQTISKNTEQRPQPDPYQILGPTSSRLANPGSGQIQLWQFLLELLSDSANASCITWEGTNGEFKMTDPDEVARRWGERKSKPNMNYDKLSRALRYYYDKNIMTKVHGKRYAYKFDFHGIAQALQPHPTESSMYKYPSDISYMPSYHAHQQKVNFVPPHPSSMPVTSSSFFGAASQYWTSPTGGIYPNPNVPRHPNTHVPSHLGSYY
To be noted: protein: recombinant; tags: N-terminal GST; dsDNA, one strand shown. Summed up: (§1)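 Beads coated with glutathione captured GST-fused human transcription factors that had been expressed in yeast, and the factors were then given DNA barcodes and pooled with a tag-only sample. The pools were incubated with 200 nmole of a random double-stranded 16-mer DNA library in Tris/NaCl/DTT/glycerol buffer for 30 min at room temperature, washed, crosslinked with 0.1% formaldehyde and proximity-ligated with BsaI/T4 ligase at 37 °C for 1 h. PCR amplification and Illumina NextSeq500 sequencing came last. Binding signal is each hexamer's read frequency for a factor divided by its frequency for the tag-only sample.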

For assay [2], the target named is T2, ELK1 (Homo sapiens, UniProt P19419 1-428).
T2 sequence: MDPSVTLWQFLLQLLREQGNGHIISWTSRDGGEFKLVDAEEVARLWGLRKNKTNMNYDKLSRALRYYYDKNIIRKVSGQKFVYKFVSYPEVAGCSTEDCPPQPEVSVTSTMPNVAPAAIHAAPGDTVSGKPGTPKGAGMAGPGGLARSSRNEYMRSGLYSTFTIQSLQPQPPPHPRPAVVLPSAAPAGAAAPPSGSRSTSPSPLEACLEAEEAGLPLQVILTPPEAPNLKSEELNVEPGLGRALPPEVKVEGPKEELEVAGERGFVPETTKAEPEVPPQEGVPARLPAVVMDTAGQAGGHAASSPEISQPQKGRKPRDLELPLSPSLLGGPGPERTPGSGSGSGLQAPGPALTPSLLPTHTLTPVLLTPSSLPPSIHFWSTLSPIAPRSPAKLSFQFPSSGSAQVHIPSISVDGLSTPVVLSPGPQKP
To be noted: protein: recombinant; tags: N-terminal GST; dsDNA, one strand shown. The method, boiled down:
as §1

Assay [3] has as its target T3, GABPA (Homo sapiens, UniProt Q06546 1-454).
T3 sequence: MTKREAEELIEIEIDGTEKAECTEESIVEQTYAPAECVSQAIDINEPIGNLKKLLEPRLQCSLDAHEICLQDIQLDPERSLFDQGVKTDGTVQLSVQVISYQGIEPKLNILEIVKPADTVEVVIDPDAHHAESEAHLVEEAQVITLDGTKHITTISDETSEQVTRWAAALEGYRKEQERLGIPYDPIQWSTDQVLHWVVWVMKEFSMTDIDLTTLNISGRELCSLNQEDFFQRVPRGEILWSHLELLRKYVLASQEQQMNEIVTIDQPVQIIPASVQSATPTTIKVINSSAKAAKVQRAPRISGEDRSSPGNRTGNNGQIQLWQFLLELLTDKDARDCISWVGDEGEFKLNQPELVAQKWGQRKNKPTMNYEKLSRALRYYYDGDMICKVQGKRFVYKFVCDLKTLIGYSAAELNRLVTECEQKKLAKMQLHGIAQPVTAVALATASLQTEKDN
As to conditions: protein: recombinant; tags: N-terminal GST; dsDNA, one strand shown. The method, boiled down:
as §1

In assay [4] the target is T4, ERG (Homo sapiens, UniProt P11308 1-479).
T4 sequence: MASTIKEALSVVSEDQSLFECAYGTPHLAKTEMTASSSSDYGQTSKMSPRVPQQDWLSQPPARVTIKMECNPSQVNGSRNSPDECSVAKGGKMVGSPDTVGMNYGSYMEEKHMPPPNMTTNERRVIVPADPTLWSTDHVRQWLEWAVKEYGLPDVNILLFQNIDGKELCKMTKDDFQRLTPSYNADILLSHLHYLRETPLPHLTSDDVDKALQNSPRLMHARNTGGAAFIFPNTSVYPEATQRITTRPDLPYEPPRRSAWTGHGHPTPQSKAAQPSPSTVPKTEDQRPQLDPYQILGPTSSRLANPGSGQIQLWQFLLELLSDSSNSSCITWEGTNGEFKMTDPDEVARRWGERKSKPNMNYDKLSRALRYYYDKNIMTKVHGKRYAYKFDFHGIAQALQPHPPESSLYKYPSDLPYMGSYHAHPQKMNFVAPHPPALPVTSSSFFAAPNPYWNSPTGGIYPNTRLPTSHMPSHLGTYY
As to conditions: protein: recombinant; tags: N-terminal GST; dsDNA, one strand shown. Summed up: as §1

Assay [5] deals with ELF1 (Homo sapiens, UniProt P32519 1-619). As to conditions: protein: recombinant; tags: N-terminal GST; dsDNA, one strand shown. The method, boiled down:
as §1

Assay [6] has as its target SPI1 (Homo sapiens, UniProt P17947 1-270). As to conditions: protein: recombinant; tags: N-terminal GST; dsDNA, one strand shown. Summed up:
as §1

Assay [7] has as its target SPIB (Homo sapiens, UniProt Q01892 1-262). To be noted: protein: recombinant; tags: N-terminal GST; dsDNA, one strand shown. The method, boiled down:
as §1

The target of assay [8] is T5, ELK3 (Homo sapiens, UniProt P41970 1-407).
T5 sequence: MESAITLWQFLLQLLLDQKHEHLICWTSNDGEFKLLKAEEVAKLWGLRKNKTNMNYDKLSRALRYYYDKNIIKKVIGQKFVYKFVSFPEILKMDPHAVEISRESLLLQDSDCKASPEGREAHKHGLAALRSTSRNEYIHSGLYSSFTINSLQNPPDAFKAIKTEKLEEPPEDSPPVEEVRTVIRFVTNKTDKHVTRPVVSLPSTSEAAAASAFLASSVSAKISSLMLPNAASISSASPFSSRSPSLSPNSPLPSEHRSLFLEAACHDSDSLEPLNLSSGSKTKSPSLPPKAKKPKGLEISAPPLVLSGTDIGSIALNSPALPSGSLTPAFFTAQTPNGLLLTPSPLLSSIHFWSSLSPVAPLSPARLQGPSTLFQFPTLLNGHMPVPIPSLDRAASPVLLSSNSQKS
As to conditions: protein: recombinant; tags: N-terminal GST; dsDNA, one strand shown. The method, boiled down:
as §1

The target in assay [9] is T6, FEV (Homo sapiens, UniProt Q99581 1-238).
T6 sequence: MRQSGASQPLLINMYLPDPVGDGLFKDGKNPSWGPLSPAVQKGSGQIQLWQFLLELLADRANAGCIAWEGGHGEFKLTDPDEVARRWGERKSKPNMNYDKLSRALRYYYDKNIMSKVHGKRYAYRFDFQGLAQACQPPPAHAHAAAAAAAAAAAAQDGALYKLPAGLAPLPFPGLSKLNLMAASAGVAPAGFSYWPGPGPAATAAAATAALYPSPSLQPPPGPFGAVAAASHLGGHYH
To be noted: protein: recombinant; tags: N-terminal GST; dsDNA, one strand shown. Summed up:
as §1

Assay [10] concerns the target ETV5 (Homo sapiens, UniProt P41161 1-510). To be noted: protein: recombinant; tags: N-terminal GST; dsDNA, one strand shown. The method, boiled down: as §1
Assay [11] concerns the target HSF1 (Homo sapiens, UniProt Q00613 1-529). To be noted: protein: recombinant; tags: N-terminal GST; chain copies: 3; dsDNA, one strand shown. Summed up: as §1
In assay [12] the target is T7, SPIC (Homo sapiens, UniProt Q8N5J4 1-248).
T7 sequence: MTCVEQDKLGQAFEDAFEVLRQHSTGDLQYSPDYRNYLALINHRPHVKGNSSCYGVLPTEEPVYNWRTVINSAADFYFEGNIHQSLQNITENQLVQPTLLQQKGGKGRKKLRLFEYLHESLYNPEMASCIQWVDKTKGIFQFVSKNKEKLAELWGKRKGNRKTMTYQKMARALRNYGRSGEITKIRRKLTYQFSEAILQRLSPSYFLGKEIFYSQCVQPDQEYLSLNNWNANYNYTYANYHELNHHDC
As to conditions: protein: recombinant; tags: N-terminal GST; dsDNA, one strand shown. The method, boiled down:
as §1

For assay [13], the target named is ELF4 (Homo sapiens, UniProt Q99607 1-663). To be noted: protein: recombinant; tags: N-terminal GST; dsDNA, one strand shown. Summed up: as §1
In assay [14] the target is T8, ELK4 (Homo sapiens, UniProt P28324-2 1-405).
T8 sequence: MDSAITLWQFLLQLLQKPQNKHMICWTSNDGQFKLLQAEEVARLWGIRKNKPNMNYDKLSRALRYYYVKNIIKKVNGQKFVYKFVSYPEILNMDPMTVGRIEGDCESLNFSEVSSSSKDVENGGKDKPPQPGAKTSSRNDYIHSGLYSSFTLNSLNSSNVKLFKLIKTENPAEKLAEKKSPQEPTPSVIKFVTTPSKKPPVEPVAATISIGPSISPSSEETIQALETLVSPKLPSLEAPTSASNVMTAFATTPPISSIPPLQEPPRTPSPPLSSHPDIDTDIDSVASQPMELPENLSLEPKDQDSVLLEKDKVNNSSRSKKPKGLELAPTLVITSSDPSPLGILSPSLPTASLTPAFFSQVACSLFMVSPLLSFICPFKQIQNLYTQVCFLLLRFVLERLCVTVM
As to conditions: protein: recombinant; tags: N-terminal GST; dsDNA, one strand shown. Summed up: as §1

Assay [15] concerns the target T9, ELF3 (Homo sapiens, UniProt P78545 1-371).
T9 sequence: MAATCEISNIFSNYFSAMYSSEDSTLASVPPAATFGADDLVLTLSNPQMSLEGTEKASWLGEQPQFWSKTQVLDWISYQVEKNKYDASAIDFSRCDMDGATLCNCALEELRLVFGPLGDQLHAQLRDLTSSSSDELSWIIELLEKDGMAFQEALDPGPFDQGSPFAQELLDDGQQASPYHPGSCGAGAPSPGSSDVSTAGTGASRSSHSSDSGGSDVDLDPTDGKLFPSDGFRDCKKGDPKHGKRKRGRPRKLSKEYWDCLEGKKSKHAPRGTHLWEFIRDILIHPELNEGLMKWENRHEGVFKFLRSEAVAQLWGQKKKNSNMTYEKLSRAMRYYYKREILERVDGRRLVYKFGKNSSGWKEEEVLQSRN
As to conditions: protein: recombinant; tags: N-terminal GST; dsDNA, one strand shown. Summed up: as §1

In assay [16] the target is CRX (Homo sapiens, UniProt O43186 1-299). As to conditions: protein: recombinant; tags: N-terminal GST; dsDNA, one strand shown. The method, boiled down: as §1
The target of assay [17] is ETV1 (Homo sapiens, UniProt P50549 1-477). As to conditions: protein: recombinant; tags: N-terminal GST; dsDNA, one strand shown. The method, boiled down:
as §1

SPIB, sequence (Q01892 whole entry): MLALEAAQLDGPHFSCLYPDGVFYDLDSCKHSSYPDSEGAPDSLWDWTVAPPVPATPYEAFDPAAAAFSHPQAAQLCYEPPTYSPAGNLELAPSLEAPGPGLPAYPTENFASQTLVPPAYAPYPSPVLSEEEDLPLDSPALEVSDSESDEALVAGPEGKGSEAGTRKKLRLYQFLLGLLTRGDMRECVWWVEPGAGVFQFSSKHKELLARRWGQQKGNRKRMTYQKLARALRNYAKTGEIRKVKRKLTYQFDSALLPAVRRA
ETV1, sequence (P50549 whole entry): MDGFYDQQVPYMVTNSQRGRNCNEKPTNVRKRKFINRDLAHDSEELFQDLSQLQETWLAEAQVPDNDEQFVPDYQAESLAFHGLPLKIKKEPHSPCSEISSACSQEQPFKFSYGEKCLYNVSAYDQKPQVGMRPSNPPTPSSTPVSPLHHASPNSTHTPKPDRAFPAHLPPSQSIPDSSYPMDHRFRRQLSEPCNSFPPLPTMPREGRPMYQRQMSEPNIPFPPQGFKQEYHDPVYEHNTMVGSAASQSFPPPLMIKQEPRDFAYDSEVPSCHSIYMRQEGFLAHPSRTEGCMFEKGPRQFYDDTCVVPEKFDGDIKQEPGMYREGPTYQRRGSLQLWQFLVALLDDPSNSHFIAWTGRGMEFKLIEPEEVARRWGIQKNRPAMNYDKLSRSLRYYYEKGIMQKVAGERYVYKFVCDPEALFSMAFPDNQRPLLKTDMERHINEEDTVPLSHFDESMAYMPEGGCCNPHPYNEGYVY
ETV5, sequence (P41161 whole entry): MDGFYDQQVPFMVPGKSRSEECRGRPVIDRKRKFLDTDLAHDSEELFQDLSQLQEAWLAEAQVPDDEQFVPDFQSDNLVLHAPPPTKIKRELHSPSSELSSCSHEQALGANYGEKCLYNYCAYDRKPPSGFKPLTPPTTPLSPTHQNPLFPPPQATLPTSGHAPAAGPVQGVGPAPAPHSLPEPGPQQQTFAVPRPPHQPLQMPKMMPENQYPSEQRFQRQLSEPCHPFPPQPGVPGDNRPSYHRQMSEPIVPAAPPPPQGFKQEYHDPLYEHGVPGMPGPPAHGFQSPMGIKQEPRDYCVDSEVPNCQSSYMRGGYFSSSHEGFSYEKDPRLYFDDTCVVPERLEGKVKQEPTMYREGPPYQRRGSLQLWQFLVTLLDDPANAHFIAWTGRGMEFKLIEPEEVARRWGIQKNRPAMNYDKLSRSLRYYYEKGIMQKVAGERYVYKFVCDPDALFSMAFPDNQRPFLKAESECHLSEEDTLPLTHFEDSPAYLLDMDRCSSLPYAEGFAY
HSF1, sequence (Q00613 whole entry): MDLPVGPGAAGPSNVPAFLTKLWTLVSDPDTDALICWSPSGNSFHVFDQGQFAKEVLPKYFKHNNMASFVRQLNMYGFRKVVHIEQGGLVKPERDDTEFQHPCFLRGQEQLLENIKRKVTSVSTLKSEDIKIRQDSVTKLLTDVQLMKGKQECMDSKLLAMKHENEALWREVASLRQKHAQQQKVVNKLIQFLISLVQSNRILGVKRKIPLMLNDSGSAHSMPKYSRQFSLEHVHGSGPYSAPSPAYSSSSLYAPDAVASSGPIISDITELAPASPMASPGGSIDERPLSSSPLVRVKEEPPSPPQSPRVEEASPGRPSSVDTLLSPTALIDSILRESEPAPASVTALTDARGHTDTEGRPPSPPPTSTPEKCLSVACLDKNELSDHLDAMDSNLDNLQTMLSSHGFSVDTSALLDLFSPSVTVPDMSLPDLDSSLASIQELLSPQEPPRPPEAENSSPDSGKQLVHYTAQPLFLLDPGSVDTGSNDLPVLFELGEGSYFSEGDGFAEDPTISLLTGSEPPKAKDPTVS
CRX, sequence (O43186 whole entry): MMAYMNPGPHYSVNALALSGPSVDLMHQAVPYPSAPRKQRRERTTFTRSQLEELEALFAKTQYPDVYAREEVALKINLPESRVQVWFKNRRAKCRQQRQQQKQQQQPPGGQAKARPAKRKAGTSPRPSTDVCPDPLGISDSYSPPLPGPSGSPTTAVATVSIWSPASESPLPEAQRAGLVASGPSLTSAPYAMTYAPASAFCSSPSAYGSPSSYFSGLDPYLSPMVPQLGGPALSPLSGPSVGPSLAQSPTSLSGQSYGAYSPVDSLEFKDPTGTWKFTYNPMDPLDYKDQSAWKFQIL
ELF1, sequence (P32519 whole entry): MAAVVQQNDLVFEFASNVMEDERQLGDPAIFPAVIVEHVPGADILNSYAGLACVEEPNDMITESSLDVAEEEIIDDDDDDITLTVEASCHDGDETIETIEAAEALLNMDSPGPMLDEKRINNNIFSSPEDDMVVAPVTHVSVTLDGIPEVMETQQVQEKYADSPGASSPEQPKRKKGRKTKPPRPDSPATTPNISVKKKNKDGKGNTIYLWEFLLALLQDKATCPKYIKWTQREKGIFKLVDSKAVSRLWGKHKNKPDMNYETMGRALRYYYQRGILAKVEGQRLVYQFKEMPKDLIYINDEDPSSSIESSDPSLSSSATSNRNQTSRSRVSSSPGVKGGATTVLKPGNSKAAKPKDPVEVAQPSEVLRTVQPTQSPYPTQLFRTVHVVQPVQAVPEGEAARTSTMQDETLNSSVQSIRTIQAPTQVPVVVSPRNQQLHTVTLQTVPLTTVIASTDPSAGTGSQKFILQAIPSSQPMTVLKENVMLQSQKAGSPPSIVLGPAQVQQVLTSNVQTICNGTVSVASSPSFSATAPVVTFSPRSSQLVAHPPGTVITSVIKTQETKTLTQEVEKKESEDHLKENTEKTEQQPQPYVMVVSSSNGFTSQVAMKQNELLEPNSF
ELF4, sequence (Q99607 whole entry): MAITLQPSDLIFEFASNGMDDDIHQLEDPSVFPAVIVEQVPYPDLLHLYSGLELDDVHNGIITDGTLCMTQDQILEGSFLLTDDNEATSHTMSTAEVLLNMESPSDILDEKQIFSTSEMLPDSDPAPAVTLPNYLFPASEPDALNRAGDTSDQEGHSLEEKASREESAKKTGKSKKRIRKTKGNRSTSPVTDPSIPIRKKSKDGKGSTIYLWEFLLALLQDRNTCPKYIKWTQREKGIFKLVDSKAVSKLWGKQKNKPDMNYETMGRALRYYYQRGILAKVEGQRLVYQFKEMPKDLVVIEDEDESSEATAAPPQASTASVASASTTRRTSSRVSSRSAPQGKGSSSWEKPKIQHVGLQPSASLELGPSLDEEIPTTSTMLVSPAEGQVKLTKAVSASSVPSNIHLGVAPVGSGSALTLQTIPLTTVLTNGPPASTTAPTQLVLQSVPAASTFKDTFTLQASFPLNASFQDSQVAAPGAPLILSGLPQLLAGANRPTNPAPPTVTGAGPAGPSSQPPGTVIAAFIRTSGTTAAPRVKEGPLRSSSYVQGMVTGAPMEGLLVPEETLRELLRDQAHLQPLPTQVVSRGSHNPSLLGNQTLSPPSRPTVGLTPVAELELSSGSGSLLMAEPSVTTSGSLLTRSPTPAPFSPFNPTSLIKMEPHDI

For the sequence AGTTCT, the binding signal in assay [1] was 1.02 fold enrichment (6-mer frequency, TF over GST control); in [2], 1.15 fold enrichment (6-mer frequency, TF over GST control); in assay [3], 1.11 fold enrichment (6-mer frequency, TF over GST control); in assay [4], 1.11 fold enrichment (6-mer frequency, TF over GST control); in assay [5], 1.04 fold enrichment (6-mer frequency, TF over GST control); in assay [6] it was 1.14 fold enrichment (6-mer frequency, TF over GST control). Further, the binding signal in assay [7] is 1.2 fold enrichment (6-mer frequency, TF over GST control); in assay [8] it was 1.11 fold enrichment (6-mer frequency, TF over GST control); in assay [9] it was 1.1 fold enrichment (6-mer frequency, TF over GST control); in assay [10], 1.12 fold enrichment (6-mer frequency, TF over GST control); in [11], 1.92 fold enrichment (6-mer frequency, TF over GST control); in assay [12], 1.1 fold enrichment (6-mer frequency, TF over GST control). Further, the binding signal was 1.13 fold enrichment (6-mer frequency, TF over GST control) in assay [13]; 1.2 fold enrichment (6-mer frequency, TF over GST control) in [14]; 1.17 fold enrichment (6-mer frequency, TF over GST control) in [15]; 1.19 fold enrichment (6-mer frequency, TF over GST control) in [16]; 1.03 fold enrichment (6-mer frequency, TF over GST control) in assay [17].
